Screens deposited in PubChem BioAssay by National Center for Advancing Translational Sciences (NCATS).
SW480 rerep = A quantitative high throughput screen for small molecules that induce DNA re-replication in SW480 colon adenocarcinoma cells | SW480 DNA re-replication, Hoechst DNA content imaging, 48 h | 340,000 tested, 1.8% active | Potency, µM (titrated, usually from 46.1 µM), without a hit: top-dose re-replication activation, most hits filed as activators | AID 624297, 2012; further: % of control where 0% means no effect; nearly all actives have a fitted effect of over 55% in size
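Cells (250 per well) received 23 nL compound or DMSO by pin tool and were kept 48 hr at 37 C, 5% CO2. Nuclei were then stained with Hoechst for 40 min and scanned for DNA content.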
KB-3-1 tox = qHTS assay for MDR1-selective chemotherapeutics: Primary screen using the parental adenocarcinoma cell KB-3-1 | 400,000 tested, 1.4% active | KB-3-1 viability, CellTiter-Glo ATP luminescence, 72 h | Potency, µM (doses to about 46.1 µM), actives largely listed as cytotoxic; further: on the % scale 0 is the no-effect control and ±100 the full control effect; nearly all actives have a fitted effect of over 60% in size
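Here the drug-naive KB-3-1 line serves as comparator for MDR sub-line selectivity; cells received compound titrations, 72 h at 37 °C, then CellTiter-Glo readout.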
ELG1 repair inh = qHTS screen for small molecules that inhibit ELG1-dependent DNA repair in human embryonic kidney (HEK293T) cells expressing luciferase-tagged ELG1. HEK293T ELG1-luciferase reporter, luminescence, 16 h; DNA damage induced by 5-fluorouridine. AID 504467, 2011. Potency, µM (series often up to 46.1 µM), inactives show top-dose activity change, negative = inhibition, actives largely listed as inhibitors. 330,000 tested, 2.3% active; further: on the % scale 0 is the no-effect control and ±100 the full control effect; nearly all actives have a fitted effect of over 55% in size
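HEK293T cells expressing luciferase-tagged ELG1 (2,000/well) received 5-Fluorouridine plus compound or DMSO for 16 hr at 37 °C. Luciferase was read by ONE-Glo luminescence after 30 min at room temperature.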
MCF10A rerep = A quantitative high throughput screen for small molecules that induce DNA re-replication in MCF 10a normal breast cells; MCF 10A DNA re-replication, Hoechst nuclear intensity, 48 h; 350,000 tested, 2.9% active; Potency, µM (top dose mostly 46.1 µM), inactives show at the highest dose activity, positive = re-replication, most hits filed as activators; further: % of control where 0% means no effect; nearly all actives have a fitted effect of over 50% in size
KB-V1 MDR tox = qHTS assay for MDR1-selective chemotherapeutics: Primary screen using the drug-selected MDR subline cells KB-V1. KB-V1 MDR cells viability, CellTiter-Glo, 72 h. Potency, µM (series often up to 46.1 µM), hits mostly cytotoxic. 400,000 tested, 3.4% active. AID 1347076, 2019; further: on the % scale 0 is the no-effect control and ±100 the full control effect; nearly all actives have a fitted effect of over 60% in size
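In this primary screen, KB-V1 cells overexpressing P-gp are incubated with library compounds (lowest to highest concentration) for 72 h at 37 degrees C before a luminescent ATP viability read.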
* hit, by the source's call; i = inactive; u = inconclusive; x = no result given; [ ] = another dose, or the depositor's remark. Only some compounds are listed: those with a hit (about 8.1% of all), similar ones and a draw of the others. The call rests on the fitted dose curve; in most records, active means well fitted curve in the direction sought with a large enough effect; inconclusive means small, poorly fitted or top-dose-only effect, or another doubt; inactive means no such curve, though single readings can be large; an effect the other way counts as inactive or inconclusive. Potency means the concentration at half of the fitted maximal effect.

SMILES | SW480 rerep | KB-3-1 tox | ELG1 repair inh | MCF10A rerep | KB-V1 MDR tox
O=C(CCS(=O)(=O)c1ccc(Br)s1)NCc1cccs1 | -2% | i | 3% | -7% | i
Cn1c(SCC(=O)N2CCN(S(=O)(=O)c3ccc(Cl)cc3)CC2)nc2ccccc21 | 1% | i | u | 6% | i
O=C(Nc1ccncc1)c1ccc2ccccc2c1 | -3% | i | u | 7% | 16µM*
O=C(O)/C=C/c1ccc([N+](=O)[O-])o1 | u | i | u | u | i
NC(=O)C1CCN(C(=S)c2ccc(-c3ccc(Br)cc3)o2)CC1 | -2% | i | u | 0% | i
O=C(NCc1ccccc1)C(c1ccccc1)N(Cc1ccc2c(c1)OCO2)C(=O)Cc1cccs1 (stereo unspecified) | 5% | i | 16µM* | u | 13µM*
CCOC(=O)N1CCC(N2Cc3cccc(C(=O)NCc4ccc5c(c4)OCO5)c3C2=O)CC1 | -3% | i | 23µM* | -5% | i
CCN1CCN(C(c2ccc(C)cc2)c2sc3nc(-c4ccco4)nn3c2O)CC1 (stereo unspecified) | x | i | x | x | i
CCOC(=O)N1CCN(C(=O)c2c(O)c3cccc4c3n(c2=O)CC4)CC1 | -8% | i | 5% | -5% | i
COc1ccccc1CN(Cc1nc2ccccc2c(=O)[nH]1)C(=O)Nc1ccc(C)cc1 | 1% | i | u | 2% | 21µM*
CNC(=O)c1cc2c(=O)n3cccc(C)c3nc2n(C(C)C)c1=N | u | i | -13% | 3.7µM* | i
COc1ccc(NC(=O)CCCSc2nc(-c3ccco3)cc(C(F)(F)F)n2)cc1OC | 10% | i | 21µM* | 10% | i
COc1ccc(C2C(C(C)=O)=C(O)C(=O)N2c2nccs2)cc1OC (stereo unspecified) | 0% | i | 4% | 6% | i
CCCc1n(CC)c2ccccc2[n+]1CC(O)COC1CCCCC1 (stereo unspecified) | 13% | i | 3.3µM* | -2% | i
Clc1ccc(Nc2ccc(NCc3ccccc3)nn2)cc1 | 16µM* | i | u | u | 16µM*
O=C(NNc1nc(-c2ccccc2)c2cc(Br)ccc2n1)c1ccc(S(=O)(=O)N2CCCCC2)cc1 | 15% | i | u | 0% | 3.3µM*
N/C(=N\OC(=O)CSc1ccccc1)c1ccncc1 | 14% | i | u | 0% | u
COc1ccc(CNCc2c(C(=O)O)c(C)n(Cc3ccc(Cl)cc3)c2C)c(OC)c1 | x | i | x | x | i
Cc1ccc(NC(=O)COC(=O)c2c(-c3ccccc3)noc2C)c(C)c1 | 7% | i | u | -13% | i
CCOc1ccc(N(CC(=O)NC(C)(C)C)C(=O)CCC(=O)Nc2nccs2)cc1 | -4% | i | -4% | 0% | i
Cc1ccc(-c2csc(N3CCN(c4ccc5nc(-c6ccncc6)n(CCN6CCCCC6)c5c4)CC3)n2)cc1 | u | i | u | u | i
Cc1cc(NC(=O)CCCN2C(=O)c3cccnc3C2=O)ccc1Br | -7% | i | -18% | -1% | i
CS(=O)(=O)c1nc(-c2ccccc2)cc(-c2ccccc2)c1C#N | 6.5µM* | u | u | 2.9µM* | i
CCOc1ccc(CCN2C(=O)C(=O)N([C@@H](Cc3ccccc3)CN3CCC[C@H]3CN3C(=O)C(=O)NC[C@@H]3Cc3ccccc3)C[C@@H]2Cc2ccc(O)cc2)cc1 | x | u | x | x | i
Cc1ccc(OCC(=O)Nc2ccc(C)c(S(=O)(=O)N3CCCCCC3)c2)c([N+](=O)[O-])n1 | -8% | u | 16µM* | 7% | u
SMILES | SW480 rerep | KB-3-1 tox | ELG1 repair inh | MCF10A rerep | KB-V1 MDR tox
CC(C)OC(=O)/C(C#N)=C/c1cn(C)c2ccccc12 | -2% | i | 14% | 13% | i
Cc1cc(C)cc(NC(=O)C2CCC(CNS(=O)(=O)c3ccc4c(c3)C(C)(C)C(=O)N4C)CC2)c1 (stereo unspecified) | x | 18µM* | x | x | i
Cc1ccc(C(=O)Cc2ccccc2)cc1 | -5% | i | x | 4% | i
O=C(COc1coc(CN2CCCc3ccccc32)cc1=O)Nc1ccccc1 | 8% | i | 3% | 12% | i
O=C1OCC(CO)(CO)N=C1NNc1ccccc1[N+](=O)[O-] | -3% | i | 7.3µM* | 8% | i
O=C(Nc1cccc([N+](=O)[O-])c1)c1ccc2ccccc2c1O | 19% | u | u | u | 4.1µM*
Cc1ccsc1C(=O)OCC(=O)Nc1sccc1C(N)=O | -1% | i | u | 14% | 18µM*
CC(C)Oc1ccc(CNC(=O)CCCN2C(=O)CCn3nc(-c4cccn4C)cc32)cc1 | x | i | x | x | i
COc1ccc2nc(NC(=O)CN(c3ccc(C)cc3)S(=O)(=O)c3c(C)nn(C)c3C)sc2c1 | u | i | 23µM* | 7% | u
CCOC(=O)C1CCN(C(=O)CN(C)S(=O)(=O)c2cc(C)ccc2OC)CC1 | 2% | i | 6% | 1% | 23µM*
O=c1[nH]n(-c2cccc3cccnc23)c(=O)c2ccccc12 | -3% | i | 1% | 0% | i
CC1(C(=O)NCc2ccccc2)Cc2c(-c3cccc(C(N)=O)c3)ccnc2O1 (stereo unspecified) | x | 6.5µM* | x | x | i
CCCN1C(=O)C(O)(C2CC(=O)CC(C)(C)O2)c2ccccc21 (stereo unspecified) | 16µM* | u | 14% | u | u
O=C(Cn1cnc2c(nnn2-c2cccc(Cl)c2)c1=O)N1CCCC1 | 0% | i | -3% | 4% | 13µM*
O=C(CCc1nnc(CCCc2ccccc2)o1)N1CCCCCC1 | 18% | i | u | 4% | i
O=C(Cc1ccccc1)CC(CC(=O)c1ccccc1)c1ccccc1 (stereo unspecified) | x | i | x | x | i
Cc1c(C=O)c2ccccn2c1C(=O)c1ccc(Cl)c([N+](=O)[O-])c1 | u | i | 12% | 10%[9.22 µM] | i
COc1ccc(C2=NN(C(=O)/C=C/c3ccccc3)C(c3ccccc3)C2)c(OC(C)=O)c1 (stereo unspecified) | 3% | u | u | u | 2.9µM*
CCCCNC(=O)c1cc2c(=O)n3cccc(C)c3nc2n(Cc2ccccc2)c1=N | -3% | i | -2% | 17% | i
CC(C)c1nnc(NC(=O)C2CCN(C(=O)Nc3ccccc3)CC2)s1 | u | i | 9% | -3% | i
